PPC-1+TRAIL kill: kills PPC-1 cancer cells in the presence of TRAIL | cell killing (% activity), % at 4 µM or 5 µM | AID 1443 | PPC-1 cells + TRAIL, ATPLite viability luminescence | 220,000 tested, 0.41% active;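 active = cell killing above 50% in the first pass at 4 µM, then a duplicate retest at 5 µM averaging 50% or more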;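 also: plate controls were cells with TRAIL plus DMSO for no effect and medium-only wells lacking cells for full effect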
CF NFkB block: blocks PAF-induced NF-kB reporter in cystic fibrosis cells | KKLEB NF-kB-GFP reporter, GFP fluorescence overnight | inhibition, % at 5 µM | 360,000 tested, 0.86% active | AID 588850;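 active = at least 50% inhibition at 5 µM, scaled per plate between neutral and stimulator controls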;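 also: PAF is a Pseudomonas aeruginosa culture filtrate used as stimulus; plate controls were PAF-stimulated DMSO wells for no effect and unstimulated DMSO wells for full effect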
iPSC survival up: hiPSC single-cell survival enhancement | ATPlite luminescence; 100% = ROCK inhibitor wells, 0% = DMSO | AID 602274 | survival enhancement, % at 20 µM | 360,000 tested, 0.044% active; in the data active = survival enhancement above about 18%;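 also: cells exposed to compounds for 16 hours before the ATP read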
HIF-2a inh: inhibitors of HIF-2a | inhibition, % at 18.8 µM | 786-0 RCC cells HIF-2a reporter, luciferase luminescence, overnight | 360,000 tested, 0.72% active | AID 624352;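 active = inhibition of the luminescence signal of 40% or more relative to plate controls, in a single-dose primary screen at 18.75 µM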
TRAIL sens C8: sensitizes caspase-8 expressing cells to TRAIL | NB7+C8 cells + TRAIL, ATPlite viability luminescence | inhibition (viability loss, TRAIL sensitization), % at 10 µM | 360,000 tested, 1% active | AID 624354;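 active = compounds causing at least 50% loss of cell viability in the single-dose screen, relative to plate controls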
KKLEB tox: CF airway cell cytotoxicity counter-screen; 360,000 tested, 0.36% active; activity change (cytotoxicity), % at 5 µM; KKLEB CF airway cells viability, ATPlite luminescence, overnight; hits give low values; cells stimulated with P. aeruginosa culture filtrate;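 active = corrected activity change at or below -50% at 5 µM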
PPC-1 tox: PPC-1 cell cytotoxicity; shares compounds with PPC-1+TRAIL kill; PPC-1 viability, ATPlite luminescence, overnight; cytotoxicity, % at 5 µM; 1,200 tested, 50% active; AID 1447;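 active = reconfirmed compounds whose average cytotoxicity reaches 50% or more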;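 also: 0% = DMSO-treated cells and 100% = wells holding medium but no cells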
* = called active by the depositor; · = not tested or not shown. Shown are actives, neighbours in structure and some others; about 2.2% of the full set was active somewhere.

SMILES	PPC-1+TRAIL kill	CF NFkB block	iPSC survival up	HIF-2a inh	TRAIL sens C8	KKLEB tox	PPC-1 tox
CSc1nc2c(cc1C#N)CCC2	10	6	0	11	-2	7	·
CCCNC(=O)c1ccc(-c2nc3ccccc3s2)s1	70*	-39	-4	-53	83*	-50	77*
CCOc1ccc(-n2c(SC)nc3c(c2=O)SCC3)cc1	-10	8	1	20	21	-1	-12
COc1ccc(S(=O)(=O)N2CCOCC2)cc1NC(=O)CCc1c[nH]c2ccccc12	13	7	0	11	-5	2	·
CCC(NC(=O)c1ccccc1NC(=O)c1ccc(C)cc1)C(=O)O (configuration not stated)	16	-13	0	-42	-1	6	7
O=C1C=C(Nc2ccccc2)C(=O)c2ccccc21	36	60*	-2	-164	47	-8	33
Cc1ccc(-n2c(-c3ccc(Br)cc3)c[n+]3c2CCc2ccc4cccnc4c2-3)cc1	48	20	-3	10	65*	-52*	43
Cc1ccc(-c2cnn3c(N4CCOCC4)cc(C)nc23)cc1	·	-8	0	-30	26	-11	·
O=C(Nc1ccc2c(c1)OCCO2)c1ccc2ccccc2n1	43	-23	-1	-226	33	-17	42
Cc1ccc2nc(-c3ccc(N)cc3)sc2c1	81*	-53	-1	-76	83*	-56*	82*
CC1=NN(c2nc3ccccc3[nH]2)C(=O)/C1=C/N(C)C	79*	-6	-1	-41	88*	-2	79*
c1ccc(-c2nc(-c3ccccn3)no2)cc1	72*	-4	-6	33	75*	-17	66*
Cc1cc(C(=O)CN2C(=O)C3CC=CCC3C2=O)c(C)n1-c1ccccc1 (configuration not stated)	49	-4	-4	-94	63*	-8	53*
CCOc1ccc2nc(-c3ccccc3)[nH]c2c1	48	25	-4	-118	69*	-26	56*
Cc1ccn2cc(-c3ccc4c(c3)NC(=O)CO4)nc2c1	47	-32	-2	-281	29	0	41
Cc1ccc(/C=C2\CCOC2=O)cc1	2	-8	0	-66	2	12	·
CN(C)S(=O)(=O)c1ccc(C(=O)Nc2cccc(C(=O)O)c2)cc1	6	1	2	14	2	2	-7
CC(=O)c1ccc(N2CCN(S(=O)(=O)c3c(C(=O)N4CCCC4)c(C)n(C)c3C)CC2)cc1	·	-6	0	-15	-21	6	·
CC(C)CO/C(=N/S(=O)(=O)c1ccccc1)c1ccccc1	-13	6	4	3	-2	10	11
Cc1ccc2nc(NC(=O)c3ccc(Cl)s3)sc2c1	9	-3	-3	-266	42	-14	10
CCOc1ccc(/C=C2/C(=O)N(c3ccc(OC)cc3)C(=S)N2CC(=O)OC)cc1OCC	2	-10	9	24	-9	-40	·
CN(C)S(=O)(=O)c1cccc(C(=O)NCCOC(=O)c2cc(F)c(F)cc2Cl)c1	·	-5	0	8	-9	2	·
CC(=O)c1ccccc1NC(=O)COC(=O)c1cc(C)oc1C	·	-24	0	-1	2	14	·
O=C1CSC(c2ccccc2)N1Cc1ccccc1 (configuration not stated)	·	2	0	14	-4	9	·
Cc1ccc(S(=O)(=O)NC2CCCC(C(=O)O)C2)cc1 (configuration not stated)	11	-4	-3	10	-13	4	13
SMILES	PPC-1+TRAIL kill	CF NFkB block	iPSC survival up	HIF-2a inh	TRAIL sens C8	KKLEB tox	PPC-1 tox
COc1ccc(NC(C)=[N+](C)CCNS(=O)(=O)c2ccc(Cl)cc2)cc1	·	-8	0	11	5	8	·
Cc1ccc(NCc2ccccc2O)cc1	-3	0	-2	-44	-3	-4	-7
CN(Cc1ccccc1)C(=O)c1cccc(NC(=O)Cc2ccc(NC(=O)C3CCCN(C(=O)C4CCC4)C3)cc2)c1 (configuration not stated)	·	-1	1	9	-11	4	·
CCCOc1ccc(N2C(=O)C3C(C(C)C)NC4(C(=O)c5ccccc5C4=O)C3C2=O)cc1 (configuration not stated)	0	1	3	12	1	-6	6
O=C(/C=C/c1ccco1)Nc1sc2c(c1C(=O)O)CCC2	9	12	6	-196	-9	0	·
COC(=O)C1=C(C)N(Cc2ccccc2)C(=NCc2ccc(OC)cc2)N[C@H]1c1cccc(F)c1	·	32	-4	-3	16	-7	·
C=CCN1C(=O)c2ccc(C(=O)N3CCN(S(=O)(=O)c4ccccc4Br)CC3)cc2C1=O	·	4	0	4	2	4	·
CCOC(=O)CNC(=O)N1CCCC(CCC(=O)NCc2ccc(F)c(F)c2)C1 (configuration not stated)	0	-1	-1	22	-9	10	·
O=C(NCc1ccc(F)cc1)C(C(=O)NCc1ccc(F)cc1)c1ncc(C(F)(F)F)cc1Cl	4	6	0	16	-4	-7	·
Clc1nc(NC2CCCCC2)c2cn[nH]c2n1	·	13	2	-12	5	0	·
Cc1ccccc1NC(=O)Cc1cn(C)c2ccccc12	4	-32	0	-10	6	-1	-9
Cc1cc(C(=O)Cn2nnc3ccccc3c2=O)c(C)n1-c1ccccc1F	69*	-2	-4	-55	81*	-33	70*
O=C(Nc1ccccc1F)C1CCN(S(=O)(=O)c2cccc3nonc23)CC1	·	12	0	10	-10	-5	·
COc1ccc(C(=O)Nc2ccc(Cc3ccncc3)cc2)cc1Br	4	-44	-1	-68	4	14	20
N#CC1=C(N)Oc2n[nH]c(-c3cccs3)c2C1c1ccoc1 (configuration not stated)	-18	-40	1	12	-12	16	-42
COc1ccccc1C(=O)Nc1ccc2c(c1)nc1n2CCSC1	28	-7	0	-243	43	20	35
O=C(COc1ccccc1[N+](=O)[O-])Nc1ccc2c(c1)CCC2	·	-27	0	-288	-9	4	·
CCOc1cccc(C(=O)Nc2ccccc2OC(F)F)c1	9	5	-2	-81	10	-3	13
Cc1ccc(O)c(C(=O)c2cnn(C(=O)c3cccc(S(=O)(=O)N(C)C)c3)c2)c1	·	46	0	18	2	0	·
Clc1ccc(-c2nc3nc4ccccc4nc3n2Cc2ccco2)cc1	-10	-2	-3	-165	39	8	6

Bioassay records: PubChem BioAssay, Sanford-Burnham Center for Chemical Genomics
